# PubChem BioAssay (NCI)
# Compounds without any hit were thinned out: in the full panel of roughly 79,000, 15% have a hit. Unmarked numbers belong to inactive results. Activity calls are given as the source filed them. Cut-off read from the data, not from the text of the source: active = growth inhibition above about 70%; inactive = the rest.
# Columns and labels:
# [1] = NCI Yeast Anticancer Drug Screen. Data for the rad14 strain (AID 159);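 note: 0% = growth of vehicle-treated control cultures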; settings: S. cerevisiae rad14 strain growth inhibition, active compounds read high
# Procedure, shortened: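 DNA repair-defective yeast, compound-exposed; % growth inhibition derived by comparison with vehicle-treated controls.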
# [2] = NCI Yeast Anticancer Drug Screen. Data for the sgs1 mgt1 strain (AID 161);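 note: 0% = growth of cultures given vehicle only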; settings: S. cerevisiae sgs1 mgt1 strain, active compounds read high
# Procedure, shortened: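 Inhibition of yeast growth, normalised to vehicle-treated controls, is reported for a strain bearing genetic alterations in DNA damage repair.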
# [3] = NCI Yeast Anticancer Drug Screen. Data for the CLN2oe strain (AID 163);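 note: 0% = growth of vehicle-only control cultures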; settings: S. cerevisiae CLN2oe strain, active compounds read high
# Procedure, shortened: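 Read-out: yeast growth inhibition, expressed relative to vehicle-only controls. The strain bears an engineered cell-cycle alteration.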
# [4] = NCI Yeast Anticancer Drug Screen. Data for the cln2 rad14 strain (AID 165);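 note: 0% = growth equal to vehicle treated cultures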; settings: S. cerevisiae cln2 rad14 strain, active compounds read high
# Procedure, shortened: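 cln2 rad14 yeast strain; compound exposure; growth inhibition read vs vehicle controls.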
# [5] = NCI Yeast Anticancer Drug Screen. Data for the bub3 strain (AID 167); settings: S. cerevisiae bub3 mutant strain, active compounds read high
# Procedure, shortened: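 In this screen, a yeast mutant lacking normal mitotic checkpoint function is challenged with compound. Relative growth versus vehicle gives the inhibition value.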
# [6] = NCI Yeast Anticancer Drug Screen. Data for the wt2 strain (AID 169);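 note: 0% = growth of vehicle-treated yeast cultures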; settings: S. cerevisiae wt2 strain growth inhibition, active compounds read high
# Procedure, shortened: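 Read-out: growth inhibition versus vehicle-treated control cultures after compound exposure of the yeast strain.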
# [7] = NCI Yeast Anticancer Drug Screen. Data for the mlh1 strain (AID 171);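 note: 0% = growth of vehicle-treated control cultures of the same strain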; settings: S. cerevisiae mlh1 strain growth inhibition, active compounds read high
# Procedure, shortened: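 Read-out: growth inhibition versus vehicle controls. Strain: engineered yeast with a defined DNA repair or cell cycle defect, compound-treated.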
# [8] = NCI Yeast Anticancer Drug Screen. Data for the mlh1 rad18 strain (AID 175); settings: S. cerevisiae mlh1 rad18 strain growth inhibition, active compounds read high
# Procedure, shortened: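 Yeast w/ defined DNA-repair lesions; compound exposure; growth vs vehicle controls → % inhibition.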
# [9] = NCI Yeast Anticancer Drug Screen. Data for the rad18 strain (AID 177); settings: S. cerevisiae rad18 mutant growth inhibition, active compounds read high
# Procedure, shortened: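 Readout: growth inhibition vs vehicle controls. Cells: genetically altered yeast strain, DNA repair defect.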
# [10] = at 5.0 µM (retest, dose inferred, filed as 0.5)
# [11] = at 50.0 µM (retest, dose inferred, filed as 5.0)
structure (smiles),measurement,setting,value
COc1cc(C2C3=C(COC3=O)Oc3cc4c(cc32)OCO4)ccc1O (centres undefined),growth inhibition,[1]; at 33.0 µM,-8%
same,growth inhibition,[1]; at 100.0 µM,-20%
same,growth inhibition,[2]; [10],77% (active)
same,growth inhibition,[2]; [11],77% (active)
same,growth inhibition,[2]; at 50.0 µM,22.4%
same,growth inhibition,[3]; at 1.2 µM,0%
same,growth inhibition,[3]; at 3.7 µM,8%
same,growth inhibition,[3]; at 11.0 µM,-1%
same,growth inhibition,[3]; at 33.0 µM,-2%
same,growth inhibition,[3]; at 100.0 µM,24%
same,growth inhibition,[4]; [10],43%
same,growth inhibition,[4]; [11],43%
same,growth inhibition,[4]; at 50.0 µM,34.2%
same,growth inhibition,[5]; at 1.2 µM,-2%
same,growth inhibition,[5]; at 3.7 µM,1%
same,growth inhibition,[5]; [10],-4%
same,growth inhibition,[5]; at 11.0 µM,12%
same,growth inhibition,[5]; at 33.0 µM,5%
same,growth inhibition,[5]; [11],-4%
same,growth inhibition,[5]; at 50.0 µM,29.3%
same,growth inhibition,[5]; at 100.0 µM,32%
same,growth inhibition,[6]; at 1.2 µM,-2%
same,growth inhibition,[6]; at 3.7 µM,-4%
same,growth inhibition,[6]; at 11.0 µM,-5%
same,growth inhibition,[6]; at 33.0 µM,-1%
same,growth inhibition,[6]; at 100.0 µM,42%
same,growth inhibition,[7]; at 1.2 µM,-1%
same,growth inhibition,[7]; at 3.7 µM,-5%
same,growth inhibition,[7]; at 11.0 µM,-4%
same,growth inhibition,[7]; at 33.0 µM,8%
same,growth inhibition,[7]; at 100.0 µM,0%
same,growth inhibition,[8]; [10],45%
same,growth inhibition,[8]; [11],45%
same,growth inhibition,[8]; at 50.0 µM,78% (active)
same,growth inhibition,[9]; at 1.2 µM,2%
same,growth inhibition,[9]; at 3.7 µM,-6%
same,growth inhibition,[9]; at 11.0 µM,3%
same,growth inhibition,[9]; at 33.0 µM,32%
same,growth inhibition,[9]; at 100.0 µM,80% (active)
